# Source: paper PMC6792352, “Limited Chemical Structural Diversity Found to Modulate Thyroid Hormone Receptor in the Tox21 Chemical Library” (Environmental Health Perspectives, 2019)
# Counter-ions that a name gives are not always drawn.
# System: thyroid hormone receptor (endogenous TRα and TRβ)
# Design: species or system GH3-TRE-Luc (rat pituitary); GH3-TRE-Luc luciferase reporter, antagonist mode against 1 nM T3, loss of signal, qHTS
# Details: read-out: Average AC50 (uM) GH3-TRE-Antag; 24 h; antagonist
row,SMILES,AC50
1,C[C@]12CC[C@H]3[C@@H](CCC4=CC(=O)CC[C@@H]43)[C@@H]1CC[C@@H]2O [Nandrolone],32.5 µM
2,Nc1c(Cl)cc([N+](=O)[O-])cc1Cl [Dicloran],91.8 µM
3,"CCc1cc(OC)c(C[C@@H](C)N)cc1OC [(-)-2,5-Dimethoxy-4-ethylamphetamine hydrochloride]",71.2 µM
4,O=C1Nc2ccc(Cl)cc2C(c2ccccc2)=NC1O (stereo not drawn) [Oxazepam],> 50 µM
5,CSCCCN=C=S [3-(Methylthio)propyl isothiocyanate],> 90 µM
6,Cc1ncc2n1-c1ccc(Cl)cc1C(c1ccccc1F)=NC2 [Midazolam hydrochloride],32.8 µM
